Assay results as given in PubChem BioAssay (EPA / NIEHS).
Results filed as inconclusive are left out. Calls of active or inactive are those of the source. The calls were made as follows: active = hit-call score of the fitted dose curve at least 0.9, where 1 is the maximum; inconclusive = response in the unintended direction; inactive = score below 0.9.

Each molecule was assayed against Estrogen receptor (Homo sapiens) (UniProt P03372) (assay: OT_ER_ERaERa_0480: Odyssey Thera (OT) 8-hour HEK293T Protein-Complementation Assay for Estrogen Receptor-alpha/-alpha Homodimer (AID 2283351);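 also: rise in fluorescence from reassembled reporter fragments on ERα LBD homodimer in nucleus or whole cell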).
Sequence of Estrogen receptor (Homo sapiens) (P03372 whole entry, looked up, the tested form may be a part): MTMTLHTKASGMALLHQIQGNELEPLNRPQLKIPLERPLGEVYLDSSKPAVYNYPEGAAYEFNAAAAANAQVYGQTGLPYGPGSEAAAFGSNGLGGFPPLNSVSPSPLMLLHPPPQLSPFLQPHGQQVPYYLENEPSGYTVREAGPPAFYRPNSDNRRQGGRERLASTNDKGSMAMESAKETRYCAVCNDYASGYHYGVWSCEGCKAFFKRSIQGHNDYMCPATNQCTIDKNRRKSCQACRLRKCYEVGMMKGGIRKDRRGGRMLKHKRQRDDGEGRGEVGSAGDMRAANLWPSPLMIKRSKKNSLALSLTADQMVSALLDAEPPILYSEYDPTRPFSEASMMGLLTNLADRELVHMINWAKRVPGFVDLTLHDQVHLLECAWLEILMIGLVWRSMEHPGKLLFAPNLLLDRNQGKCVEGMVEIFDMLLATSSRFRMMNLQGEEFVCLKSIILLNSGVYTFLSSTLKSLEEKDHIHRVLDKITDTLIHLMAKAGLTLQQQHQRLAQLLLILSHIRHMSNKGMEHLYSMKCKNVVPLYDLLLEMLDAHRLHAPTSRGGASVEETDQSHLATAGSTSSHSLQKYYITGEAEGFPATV
Method in brief: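 Read-out: fluorescence intensity rise relative to DMSO, nuclear for agonists, nuclear plus cytoplasmic for antagonists. Construct is the ERα LBD (aa 310-547) homodimer fragment-complementation pair, stably expressed in HEK293T; exposure 8 h.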

Row | SMILES | outcome
1 | CC(=O)c1ccccc1 | inactive
2 | Cn1c(=O)c2[nH]cnc2n(C)c1=O | inactive
3 | c1ccc2ncccc2c1 | inactive
4 | OCCNCCO | inactive
5 | COS(C)(=O)=O | inactive
6 | C=CCc1cc(S(=O)(=O)c2ccc(O)c(CC=C)c2)ccc1O | inactive
7 | CCOc1ccc2[nH]cc(C(=O)NCc3ccccc3)c(=O)c2n1 | inactive
8 | COc1cc2c(c(OC)c1OC)-c1ccc(OC)c(=O)cc1[C@@H](NC(C)=O)CC2 | inactive
9 | c1ccc2c(c1)-c1cccc3c1c-2cc1ccccc13 | inactive
10 | O=C(O)c1cccc(C(=O)O)c1 | inactive
11 | c1ccc2cc3ccccc3cc2c1 | inactive
12 | OCC(CO)(CO)CO | inactive
13 | COCc1nnc(-c2ccc[n+]([O-])c2)n1-c1c(Cl)c(Cl)cc2[nH]c(=O)c(=O)[nH]c12 | inactive
14 | CCCCCCCCCCCCCCCCOS(=O)(=O)O | inactive
15 | OCc1ccccc1 | inactive
16 | CC(C)c1nnc2ccc(-c3ocnc3-c3cc(F)ccc3F)cn12 | inactive
17 | c1ccc(C(O[C@@H]2CCCN(CCc3ccc4c(c3)OCO4)C2)c2ccccc2)cc1 | inactive
18 | CCOC(N)=O | inactive

Row | SMILES | outcome
19 | NC(N)=O | inactive
20 | OCCOCCOCCO | inactive
21 | CCCCC(CC)C(=O)OCCOCCOCCOC(=O)C(CC)CCCC (stereo not given) | inactive
22 | C=CN1CCCC1=O | inactive
23 | CCc1cccc(CC)c1N | inactive
24 | CCCCCCOC(=O)CC(CC(=O)OCCCCCC)(OC(=O)CCC)C(=O)OCCCCCC | inactive
25 | CCCC(CCC)C(=O)O | inactive
26 | CCCCOC(=O)c1ccccc1 | inactive
27 | COc1cc(C(C)C)c2c(c1)S(=O)(=O)N(COc1cc(=O)n3cccc(OCCN4CCCCC4)c3n1)C2=O | inactive
28 | OC[C@H]1O[C@@H]2O[C@H]3[C@H](O)[C@@H](O)[C@@H](O[C@H]4[C@H](O)[C@@H](O)[C@@H](O[C@H]5[C@H](O)[C@@H](O)[C@@H](O[C@H]6[C@H](O)[C@@H](O)[C@@H](O[C@H]7[C@H](O)[C@@H](O)[C@@H](O[C@H]1[C@H](O)[C@H]2O)O[C@@H]7CO)O[C@@H]6CO)O[C@@H]5CO)O[C@@H]4CO)O[C@@H]3CO | inactive
29 | Cc1nc(-c2ccccn2)ncc1C(=O)Nn1cc(C)c2cc(F)ccc21 | inactive
30 | CCCCCOC(C)=O | inactive
31 | CCN(CC)C(=S)SSC(=S)N(CC)CC | inactive
32 | O=C(O)[C@H](O)[C@@H](O)C(=O)O | inactive
33 | O=c1[nH]cnc2c1ncn2[C@H]1CC[C@@H](CO)O1 | inactive
34 | CCCCCCCCN(C)C | inactive
35 | Nc1ccn([C@@H]2O[C@H](CO)[C@@H](O)[C@@H]2O)c(=O)n1 | inactive
